Results on five molecules are retold here after PubChem BioAssay.

The target in one test is Albumin (Bos taurus) (UniProt P02769). Briefly: compounds binding labelled BSA control protein – biochemical, small-molecule microarray, Alexa647 label, 635/667 nm fluorescence, artefact control for SMM control protein annotation, profiling panel (AID 1118).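 Also: score merges 667 nm emission intensity and signal-to-noise per printed compound spot.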 The following applies: BSA-A647 binding, fluorescence 635 nm, higher = more signal.
Chain of Albumin (Bos taurus) (P02769 whole entry, looked up): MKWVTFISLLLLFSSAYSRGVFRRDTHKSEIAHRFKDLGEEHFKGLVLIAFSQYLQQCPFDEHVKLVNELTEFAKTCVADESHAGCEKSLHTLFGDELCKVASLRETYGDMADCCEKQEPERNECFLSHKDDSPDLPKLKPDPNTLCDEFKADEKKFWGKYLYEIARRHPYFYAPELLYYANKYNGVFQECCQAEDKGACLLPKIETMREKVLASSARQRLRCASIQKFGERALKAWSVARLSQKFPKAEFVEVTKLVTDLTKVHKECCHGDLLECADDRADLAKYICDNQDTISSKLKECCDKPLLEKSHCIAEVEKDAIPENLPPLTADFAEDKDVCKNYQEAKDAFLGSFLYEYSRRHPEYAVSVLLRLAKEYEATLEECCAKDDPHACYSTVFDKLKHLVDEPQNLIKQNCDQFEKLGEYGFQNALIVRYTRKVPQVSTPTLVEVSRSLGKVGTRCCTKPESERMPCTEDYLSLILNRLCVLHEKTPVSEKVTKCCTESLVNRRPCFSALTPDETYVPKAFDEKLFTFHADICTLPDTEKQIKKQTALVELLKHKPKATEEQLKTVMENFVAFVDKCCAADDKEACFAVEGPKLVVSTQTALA
Test [1] is described as follows: probe aXIP binding to arrayed compounds – biochemical, NeuroSMM set, 635/667 nm fluorescence, primary screen (AID 1119).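 Also: probe is the protein aXip251-270 applied at 1 µg/mL to compound-printed slides; binding of probe to printed compounds measured as 667 nm fluorescence plus signal to noise.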 The following applies: small-molecule microarray, higher = more signal, called active from +8 up or from −8 down.
A short description of test [2]: probe aNOTCH3 binding on compound microarray – biochemical, small-molecule microarray, 635/667 nm fluorescence, primary screen (AID 1120).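 Also: probe is a biotin-tagged antibody raised against NOTCH3 rather than NOTCH3 protein; score merges spot fluorescence near 667 nm with spot signal to noise.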 The settings on record: higher = more signal.
Test [3] is described as follows: probe aNOTCH2 binding on compound microarray – biochemical, small-molecule microarray, 635/667 nm fluorescence, primary screen (AID 1121).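 Also: score merges feature fluorescence read at 667 nm with its signal to noise.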 The following applies: higher = more signal.
Test [4] has as its target Carbonic anhydrase 2 (Homo sapiens) (UniProt P00918). Kind of test: compounds binding carbonic anhydrase 2 – biochemical, small-molecule microarray, Alexa647-labelled CAII, profiling panel (AID 1122). The settings on record: CAII-A647 binding fluorescence, higher = more signal.
Test [5] in a line: COS7 lysate on small-molecule microarray, probe aHis, 635 nm (AID 1123).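 Also: z-score combines 667nm fluorescence intensity with signal-to-noise per printed compound spot.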 The following applies: COS7 cell lysate, fluorescence, higher = more signal.
A short description of test [6]: probe aLAP1 signal on lysate-treated microarray – cell lysate, small-molecule microarray, COS7 lysate, primary screen (AID 1124).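 Also: lysate comes from COS7 cells expressing LAP1 and is applied at 0.3 µg/mL; score merges spot fluorescence near 667 nm with signal-to-noise over triplicate slides.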 The settings on record: probe aLAP1, fluorescence, higher = more signal.
A further test deals with Sam68 (KHDRBS1). Briefly: compounds binding KHDRBS1 protein – biochemical, small-molecule microarray, 635 nm fluorescence, primary screen (AID 1125).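 Also: score merges 667 nm channel intensity with signal to noise over triplicate slides.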 The settings on record: higher = more signal.
The test system of test [7] is Chordin-like protein 2 (CHRDL2). Briefly: compounds binding chordin-like 2 – biochemical, small-molecule microarray, 635 nm fluorescence, primary screen (AID 1126).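 Also: printed compound slides probed with Chrdl2 protein at 4 µg/mL for 1 h at 4 C; score merges 667 nm emission intensity with signal to noise over three replicate slides.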 The following applies: fluorescence 635 nm, higher = more signal.
Test [8] concerns the target Concanavalin-A (Canavalia ensiformis) (UniProt P02866). Briefly: compounds binding concanavalin A lectin – biochemical, small-molecule microarray, Alexa647 label, 635 nm, artefact control for SMM control protein annotation, primary screen (AID 1127).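 Also: z combines 667 nm emission intensity with signal-to-noise across three replicate slides.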 The settings on record: ConA-A647 binding fluorescence, higher = more signal.
Test [9] can be described thus: compounds binding Alexa647 anti-His antibody – biochemical, small-molecule microarray, 635 nm fluorescence, artefact control for SMM control protein annotation, primary screen (AID 1128).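 Also: score merges feature fluorescence with signal-to-noise for each printed compound spot.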 The following applies: higher = more signal.
The subject of test [10] is Human papillomavirus type 1a E7 protein (residues 1-88). Briefly: HPV1a E7 small-molecule binders, primary screen, biochemical, small-molecule microarray, residues 1-88, 635 nm (AID 1129). The settings on record: small-molecule microarray binding, fluorescence 635 nm; higher = more signal.
Test [11] concerns the target Focal adhesion kinase 1 (Homo sapiens) (UniProt Q05397). Kind of test: PTK2 protein binding on printed compound slides – biochemical, small-molecule microarray, 635/667 nm fluorescence, BSA, DTT, primary screen (AID 1130).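 Also: composite of spot emission at 667 nm and signal to noise over triplicate slides.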 The following applies: 635 nm fluorescence, higher = more signal.
Test [12] concerns Fibrinogen (Alexa647-labelled). Briefly: Alexa647-fibrinogen binding to printed small molecules – biochemical, small-molecule microarray, 635/667 nm fluorescence, artefact control for SMM control-protein annotation, profiling panel (AID 1131).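 Also: z-score merges 667 nm fluorescence with per-spot signal-to-noise over triplicate slides.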 The settings on record: fibrinogen-A647 binding fluorescence, higher = more signal.
Test [13] addresses Follistatin (Homo sapiens) (UniProt P19883). Kind of test: FST protein binding to printed compounds – biochemical, small-molecule microarray, 635/667 nm fluorescence, primary screen (AID 1132). The following applies: 635 nm fluorescence, higher = more signal.
The target of test [14] is Fibroblast growth factor 2 (Homo sapiens) (UniProt P09038). Kind of test: basic fibroblast growth factor binding to printed compounds – biochemical, small-molecule microarray, 635/667 nm fluorescence, primary screen (AID 1133). The settings on record: FGF2, fluorescence 635/667, higher = more signal.
Chain of Fibroblast growth factor 2 (Homo sapiens) (P09038 whole entry, looked up): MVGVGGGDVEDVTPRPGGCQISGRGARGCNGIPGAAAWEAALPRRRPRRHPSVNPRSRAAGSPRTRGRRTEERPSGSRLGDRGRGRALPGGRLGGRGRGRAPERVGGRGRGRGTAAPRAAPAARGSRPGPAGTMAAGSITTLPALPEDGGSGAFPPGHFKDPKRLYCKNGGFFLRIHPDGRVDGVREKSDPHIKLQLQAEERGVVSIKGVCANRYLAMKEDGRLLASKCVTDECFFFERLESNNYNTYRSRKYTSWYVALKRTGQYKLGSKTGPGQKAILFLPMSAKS
The nature of test [15]: JC-1 mitochondrial potential readout, lung cancer cells – cell-based, A549, JC-1 fluorescence, basal, 24 h, 100 nL, profiling panel (AID 1138).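 Also: A549 lung adenocarcinoma cells under basal conditions with no added stimulus; test concentration not given here.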 The following applies: higher = more signal.
A further test relates to Lefty1. Kind of test: Lefty1 protein binding to printed compounds – biochemical, small-molecule microarray, 635/667 nm fluorescence, primary screen (AID 1139). The following applies: fluorescence 635/667, higher = more signal.
For test [16], the system named is wheat germ agglutinin (Triticum aestivum), Alexa647-labelled. Kind of test: Alexa647-WGA lectin binding to printed small molecules – biochemical, small-molecule microarray, 635/667 nm fluorescence, artefact control for SMM control-protein annotation, profiling panel (AID 1140).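 Also: score merges 667 nm feature emission with signal to noise over triplicate slides.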 The settings on record: WGA-A647 binding, 635 nm fluorescence, higher = more signal.
Test [17] deals with Luciferin 4-monooxygenase (Photinus pyralis) (UniProt P08659). Kind of test: inhibition of purified Photinus pyralis luciferase – biochemical, luminescence, purified enzyme, 2006 set, primary screen (AID 1141).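 Also: cell-free assay with purified firefly luciferase at 100 ng per well in PBS; test concentration not given here.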 The settings on record: purified firefly luciferase, SteadyGlo luminescence, 30 min; higher = more signal, called active from +8 up or from −8 down.
Chain of Luciferin 4-monooxygenase (Photinus pyralis) (P08659 whole entry, looked up): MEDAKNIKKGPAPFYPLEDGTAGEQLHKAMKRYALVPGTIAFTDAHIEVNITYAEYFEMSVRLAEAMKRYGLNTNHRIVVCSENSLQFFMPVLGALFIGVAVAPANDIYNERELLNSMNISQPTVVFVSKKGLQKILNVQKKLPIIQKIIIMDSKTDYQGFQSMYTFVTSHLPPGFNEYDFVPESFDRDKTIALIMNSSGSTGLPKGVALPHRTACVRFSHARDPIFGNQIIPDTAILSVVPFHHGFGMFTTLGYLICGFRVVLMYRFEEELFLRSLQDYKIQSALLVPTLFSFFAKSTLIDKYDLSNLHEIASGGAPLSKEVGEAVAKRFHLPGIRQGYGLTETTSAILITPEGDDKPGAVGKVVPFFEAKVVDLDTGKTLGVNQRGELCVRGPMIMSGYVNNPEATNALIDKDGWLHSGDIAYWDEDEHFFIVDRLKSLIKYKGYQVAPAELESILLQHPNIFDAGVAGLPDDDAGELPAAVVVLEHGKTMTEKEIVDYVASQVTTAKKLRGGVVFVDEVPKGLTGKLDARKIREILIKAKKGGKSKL

Each structure is given as a SMILES string. Active and inactive are the calls of the source.

Chain of Follistatin (Homo sapiens) (P19883 whole entry, looked up): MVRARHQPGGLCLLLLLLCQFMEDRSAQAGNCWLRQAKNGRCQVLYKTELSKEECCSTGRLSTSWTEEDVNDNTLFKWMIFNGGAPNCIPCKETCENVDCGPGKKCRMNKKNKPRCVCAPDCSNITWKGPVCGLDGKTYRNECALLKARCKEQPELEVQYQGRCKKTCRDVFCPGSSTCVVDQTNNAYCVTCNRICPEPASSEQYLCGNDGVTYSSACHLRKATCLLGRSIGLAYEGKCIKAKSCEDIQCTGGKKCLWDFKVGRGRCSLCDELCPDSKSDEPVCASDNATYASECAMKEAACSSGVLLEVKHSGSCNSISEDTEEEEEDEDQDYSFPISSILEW
Chain of Concanavalin-A (Canavalia ensiformis) (P02866 whole entry, looked up): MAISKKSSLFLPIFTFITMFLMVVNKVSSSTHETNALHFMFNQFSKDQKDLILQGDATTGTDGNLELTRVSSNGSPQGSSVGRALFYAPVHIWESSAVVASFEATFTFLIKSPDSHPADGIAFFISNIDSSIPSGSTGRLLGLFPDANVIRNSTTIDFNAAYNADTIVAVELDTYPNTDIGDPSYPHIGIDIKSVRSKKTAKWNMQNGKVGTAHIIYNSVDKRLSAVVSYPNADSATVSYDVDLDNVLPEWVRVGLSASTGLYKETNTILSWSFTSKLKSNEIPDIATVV
Chain of Focal adhesion kinase 1 (Homo sapiens) (Q05397 whole entry, looked up): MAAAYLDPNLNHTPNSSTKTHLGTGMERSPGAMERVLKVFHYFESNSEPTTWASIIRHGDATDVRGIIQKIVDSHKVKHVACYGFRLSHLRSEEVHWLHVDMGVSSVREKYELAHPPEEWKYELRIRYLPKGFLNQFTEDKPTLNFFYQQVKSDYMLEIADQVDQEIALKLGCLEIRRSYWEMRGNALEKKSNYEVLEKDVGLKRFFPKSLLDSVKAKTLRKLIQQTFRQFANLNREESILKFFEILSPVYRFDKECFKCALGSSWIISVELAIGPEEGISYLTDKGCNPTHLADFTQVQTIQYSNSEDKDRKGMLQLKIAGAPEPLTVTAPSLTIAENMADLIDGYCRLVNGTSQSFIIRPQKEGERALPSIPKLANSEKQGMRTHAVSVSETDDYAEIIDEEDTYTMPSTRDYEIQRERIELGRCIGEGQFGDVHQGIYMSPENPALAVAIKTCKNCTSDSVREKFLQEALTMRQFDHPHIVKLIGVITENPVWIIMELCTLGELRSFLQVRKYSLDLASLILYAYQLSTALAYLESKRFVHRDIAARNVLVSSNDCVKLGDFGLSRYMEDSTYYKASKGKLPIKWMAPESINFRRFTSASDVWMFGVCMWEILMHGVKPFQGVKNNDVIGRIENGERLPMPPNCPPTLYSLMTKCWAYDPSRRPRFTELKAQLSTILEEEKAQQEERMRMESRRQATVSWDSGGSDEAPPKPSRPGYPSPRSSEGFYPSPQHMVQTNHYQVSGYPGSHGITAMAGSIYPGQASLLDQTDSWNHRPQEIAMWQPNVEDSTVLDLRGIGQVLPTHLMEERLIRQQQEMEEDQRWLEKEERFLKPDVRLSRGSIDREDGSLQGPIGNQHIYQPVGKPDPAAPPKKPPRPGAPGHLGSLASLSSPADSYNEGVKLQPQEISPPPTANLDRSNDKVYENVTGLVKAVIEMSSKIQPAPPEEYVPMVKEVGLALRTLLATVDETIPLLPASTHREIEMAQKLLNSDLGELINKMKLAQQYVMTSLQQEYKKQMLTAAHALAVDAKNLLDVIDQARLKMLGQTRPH

Take `CN(C)CCCCNC(=O)[C@H]1C[C@H]2C(=O)NCC(=O)N2[C@H]1c1ccc(O)cc1`: the composite z-score in the test with Albumin (Bos taurus) was -0.411; in test [2] it was -0.368; in [3], -0.13; in test [4] it was 0.712; in test [5], 0.0967; in test [6], -0.537. For the same molecule, the composite z-score with Sam68 (KHDRBS1) is -0.714; in test [7], 0.367; in test [8] it was 0.342; in [9] it was 0.489; in test [10] it was -0.791; in [11] it was -0.424. In addition, the composite z-score in test [12] was -0.473; in test [13], 0.481; in [14], 0.304; in the test on Lefty1 it was 0.057; in test [16] it was 1.08. Moreover, in [1], the composite Z-score is 0.312 (inactive). Moreover, the z-score in test [15] was -0.124; in test [17], 0.836 (inactive).
`COc1ccc([Si](C)(C)[C@H]2[C@H](CC(=O)N3Cc4ccccc4C[C@H]3CO)O[C@@]3(C(=O)N(C)c4c(Br)cc(C)cc43)[C@@H]2C)cc1`: the composite z-score was 0.238 in the test with Albumin (Bos taurus); 0.0643 in [2]; -0.164 in test [3]; 0.0971 in [4]; 0.787 in test [5]; 0.152 in [6]. Besides, the composite z-score in the test with Sam68 (KHDRBS1) stood at 1.1; in test [7] it was 0.7; in test [8], 1.06; in test [9], 0.533; in test [10], 0.777; in test [11] it was 0.172. Also, the composite z-score in test [12] came out at 0.636; in [13], 1.34; in test [14] it was 1.24; in the test with Lefty1, 1.58; in test [16], 0.655. Moreover, the composite Z-score in test [1] was 0.298 (inactive). Also, the values for the z-score in test [15] and in test [17] were -0.224 and -0.0165 (inactive), respectively.
Regarding `C=C(C)[C@@H]1CC=C(C(O)C2C=CC3C(=O)N(c4ccccc4)C(=O)C3N2Nc2ccc([N+](=O)[O-])cc2)CC1` (stereo not given in full), the composite z-score with Albumin (Bos taurus) is 0.83; in test [2], 0.0254; in test [3], 0.09; in test [4], 0.558; in test [5], 2.92; in [6] it was 0.22. The composite z-score with Sam68 (KHDRBS1) was determined as 1.32; in [7], 0.077; in [8] it was 0.246; in [9], 0.594; in test [10] it was 1.27; in test [11], 0.0881. The composite z-score amounted to 0.995 in test [12]; 1.15 in test [13]; 0.269 in test [14]; 1.41 with Lefty1; 0.963 in test [16]. The composite Z-score in [1] is 0.115 (inactive). Moreover, the z-score was -1.55 in test [15] and 0.158 (inactive) in test [17].
For the molecule `CCCC=C(CCC)[C@@H](NC(=O)c1ccc(C(F)(F)F)cc1)c1ccc(C(F)(F)F)cc1`, the composite z-score in the test with Albumin (Bos taurus) is 1.01; in test [2], 0.326; in test [3], 0.105; in test [4], 0.205; in [5], 2.94; in test [6] it was -0.0554. Further, the composite z-score is 1.31 in the test with Sam68 (KHDRBS1); -0.748 in [7]; 1.07 in test [8]; 0.549 in test [9]; 1.23 in test [10]; 0.156 in [11]. Also, the composite z-score in test [12] was 1; in test [13] it was 0.384; in test [14], -0.635; in the test on Lefty1, 0.131; in test [16] it was 1.38. The composite Z-score in test [1] is -0.523 (inactive). Further, the values for the z-score in test [15] and in test [17] were 2.65 and 2.29 (inactive), respectively.
Consider `COC(=O)[C@@]1(Cc2ccccc2)[C@H]2c3cc(C(=O)N(C)C)n(Cc4ccc(S(C)(=O)=O)cc4)c3C[C@H]2CN1C(=O)c1ccccc1`, for which the composite z-score worked out at 1.13 in the test with Albumin (Bos taurus); 0.364 in test [2]; 0.199 in test [3]; 0.647 in test [4]; 2.9 in test [5]; 0.722 in test [6]. Moreover, the composite z-score in the test on Sam68 (KHDRBS1) is 0.296; in test [7] it was -0.755; in test [8] it was 1.08; in [9] it was 3.21; in test [10] it was 0.884; in test [11], 1.31. Further, the composite z-score in test [12] is 0.989; in test [13] it was -0.0741; in [14], -0.277; in the test on Lefty1, -0.367; in [16], 1.13. Further, the composite Z-score in [1] was -0.368 (inactive). Also, the z-score was -0.699 in test [15] and 1.6 (inactive) in [17].
